From PubChem
In the library only some 2.4% were active in any assay of this set; here they are far more common.
L3MBTL1 inh: qHTS Assay for the Inhibitors of L3MBTL1. Potency, µM (top dose mostly 57.1 µM), for the others: top-dose activity, negative = inhibition, actives largely listed as inhibitors. 230,000 compounds, 0.66% hits. AID 485360, 2010. AlphaScreen L3MBTL1–H3K9me1 peptide binding. Lethal(3)malignant brain tumor-like protein 1 (Homo sapiens), Q9Y468; further: potency means the concentration at half of the fitted maximal effect; on the % scale 0 is the no-effect control and ±100 the full control effect; nearly all actives have a fitted effect of over 60% in size
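Read-out is AlphaScreen signal from streptavidin donor and nickel chelate acceptor beads (10 ug/mL final each) bridging L3MBTL1 (50 nM) and biotinylated K9-monomethylated H3(1-15) peptide (75 nM), after 30 min compound exposure at room temperature.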
Pol beta inh: qHTS Assay for Inhibitors of DNA Polymerase Beta. Potency, µM (doses to about 114 µM), inactives show top-dose activity change, negative = inhibition, usual class: inhibitors. Pol beta primer extension/strand displacement, fluorescence kinetic. P06746. 340,000 compounds, 1.3% hits; further: potency means the concentration at half of the fitted maximal effect; on the % scale 0 is the no-effect control and ±100 the full control effect
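Enzyme-only controls used 10 nM Pol beta; buffer lacking enzyme served as negative control. Compound preincubated 15 min, then 50 nM substrate added; 0 and 10 min reads at room temperature.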
Pol kappa inh-1: qHTS for Inhibitors of Polymerase Kappa. AID 588579, 2011. purified Pol kappa, fluorescent DNA synthesis assay, 10 min. DNA polymerase kappa (Homo sapiens), Q9UBT6. 400,000 compounds, 0.53% hits. Potency, µM (doses to about 107 µM), without a hit: at the top dose activity, negative = inhibition, hits mostly inhibitors; further: potency means the concentration at half of the fitted maximal effect; on the % scale 0 is the no-effect control and ±100 the full control effect
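First, compounds were pin-transferred onto 10 nM Pol kappa. After 15 min at room temperature, substrate was added to 50 nM final. Fluorescence was then measured kinetically at 0 and 10 min.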
Pol eta inh-1: qHTS for Inhibitors of Polymerase Eta. DNA polymerase eta (Homo sapiens), Q9Y253. recombinant Pol eta, fluorescent DNA replication assay. Potency, µM (highest dose often 114 µM), for inactives: at the highest dose activity change, negative = inhibition, actives largely listed as inhibitors. 390,000 compounds, 1.2% hits. AID 588591, 2011; further: potency means the concentration at half of the fitted maximal effect; on the % scale 0 is the no-effect control and ±100 the full control effect
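Pol eta (10 nM) was preincubated with compounds for 15 min at room temperature, after which fluorescent replication substrate (50 nM final) was added to start the reaction. Fluorescence was read kinetically at 0 and 10 min.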
Pol iota inh: qHTS for Inhibitors of Polymerase Iota | DNA polymerase iota (Homo sapiens), Q9UNA4 | Pol iota fluorescent replication assay, 10 min | Potency, µM (top dose mostly 115 µM), for the others: at the top dose activity, negative = inhibition, usual class: inhibitors | 390,000 compounds, 1% hits; further: potency means the concentration at half of the fitted maximal effect
Target sequence (Q9UNA4 whole entry, looked up): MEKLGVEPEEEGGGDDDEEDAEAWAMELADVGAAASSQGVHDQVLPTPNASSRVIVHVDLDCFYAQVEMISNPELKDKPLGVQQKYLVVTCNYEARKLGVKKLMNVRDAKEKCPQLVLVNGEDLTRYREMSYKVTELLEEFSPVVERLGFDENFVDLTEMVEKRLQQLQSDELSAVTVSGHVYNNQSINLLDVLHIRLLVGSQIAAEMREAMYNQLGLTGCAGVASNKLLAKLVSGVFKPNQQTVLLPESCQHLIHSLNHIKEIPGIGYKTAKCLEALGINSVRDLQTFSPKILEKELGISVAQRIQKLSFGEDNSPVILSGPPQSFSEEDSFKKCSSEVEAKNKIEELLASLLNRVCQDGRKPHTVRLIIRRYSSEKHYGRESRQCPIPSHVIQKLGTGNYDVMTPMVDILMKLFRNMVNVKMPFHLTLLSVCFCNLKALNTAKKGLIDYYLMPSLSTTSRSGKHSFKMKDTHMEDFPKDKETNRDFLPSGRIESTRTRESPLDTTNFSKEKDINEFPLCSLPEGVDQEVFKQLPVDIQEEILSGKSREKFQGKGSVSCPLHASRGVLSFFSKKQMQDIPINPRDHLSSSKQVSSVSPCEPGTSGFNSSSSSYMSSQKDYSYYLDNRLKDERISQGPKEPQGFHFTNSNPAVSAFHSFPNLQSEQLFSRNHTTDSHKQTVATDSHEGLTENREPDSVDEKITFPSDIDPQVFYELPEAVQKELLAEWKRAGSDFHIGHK
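Fluorescent replication assay read twice, at 0 min and 10 min after adding 50 nM (final) substrate. Enzyme (10 nM) and compounds were first incubated 15 min at room temperature; enzyme-free buffer wells were negative controls.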
TbPGK inh: qHTS for inhibitors of Phosphogylcerate Kinase: Hit Validation Screen; Potency, µM (series often up to 57.5 µM), inactives show at the highest dose activity change, negative = inhibition, hits mostly inhibitors; 500 compounds, 79% hits; AID 686980, 2013; shares compounds with Pol kappa inh-1; TbPGK coupled GAPDH assay, Kinase-Glo luminescence; further: potency means the concentration at half of the fitted maximal effect; on the % scale 0 is the no-effect control and ±100 the full control effect; nearly all actives have a fitted effect of over 65% in size
Pol iota confirm: qHTS for Inhibitors of Polymerase Iota: Confirmatory Assay for Cherry-picked Compounds; shares compounds with Pol kappa inh-1; Potency, µM, usual class: inhibitors; Pol iota primer extension, TAMRA/BHQ fluorescence; AID 720496, 2013; 1,500 compounds, 77% hits; further: potency means the concentration at half of the fitted maximal effect
GALK confirm: Confirmation Assay for Inhibitors of Human Galactokinase (GALK); purified GALK, Kinase-Glo ATP depletion luminescence; 150 compounds, 70% hits; shares compounds with Pol eta inh-1; Potency, µM (titrated, usually from 115 µM), for the others: at the top dose activity, negative = inhibition, hits mostly inhibitors; AID 2015, 2009
GALK redox cs: Confirmatory Assay for Inhibitors of Human Galactokinase (GALK): Phenol-HRP redox assay counterscreen. 150 compounds, 40% hits. AID 2035, 2009. shares compounds with Pol eta inh-1. Phenol red-HRP H2O2 redox cycling, absorbance 600 nm. Potency, µM (doses to about 115 µM), inactives show at the top dose activity change, negative = H2O2 signal, actives largely listed as inhibitors
HEK293 viability: Secondary Assay for Inhibitors of Human Galactokinase (GALK): HEK-293 Cell Viability Assay | shares compounds with Pol eta inh-1 | HEK-293 viability, ATP luminescence (CellTiter-Glo), 24/48 h | Potency, µM (series often up to 46.1 µM), without a hit: at the top dose activity change, negative = cytotoxicity, usual class: inhibitors | 170 compounds, 10% hits | AID 2547, 2010; further: potency means the concentration at half of the fitted maximal effect; on the % scale 0 is the no-effect control and ±100 the full control effect
Pol kappa inh-2: qHTS for Inhibitors of Polymerase Kappa: Confirmatory Assay for Cherry-picked Compounds; Potency, µM, actives largely listed as inhibitors; purified Pol-kappa, fluorescent strand-displacement substrate; 920 compounds, 76% hits; shares compounds with Pol eta inh-1; further: potency means the concentration at half of the fitted maximal effect
Pol eta inh-2: qHTS for Inhibitors of Polymerase Eta: Confirmatory Assay for Cherry-picked Compounds | shares compounds with Pol eta inh-1 | Pol eta primer extension, TAMRA/BHQ fluorescence, 10 min | Potency, µM, most hits filed as inhibitors | 2,600 compounds, 64% hits | AID 720502, 2013; further: potency means the concentration at half of the fitted maximal effect
An asterisk follows results filed as active; ? = inconclusive; . = no result given; [ ] = remark or other dose. The call rests on the fitted dose curve; in most records, active means well fitted curve in the direction sought with a large enough effect; inconclusive means small, poorly fitted or top-dose-only effect, or another doubt; inactive means no such curve, though single readings can be large; an effect the other way counts as inactive or inconclusive.

SMILES	L3MBTL1 inh	Pol beta inh	Pol kappa inh-1	Pol eta inh-1	Pol iota inh	Pol iota confirm	Pol eta inh-2	others
O=C(Nc1ccc(Nc2ccccc2)cc1)c1ccccc1F	-7%	16%	-15%	-10%	-27%	.	.
O=C(O)c1ccc(NC2=C/C(=N/S(=O)(=O)c3ccccc3)c3ccccc3C2=O)cc1	.	-24%	-11%	8.9µM*	?	19*	21*	GALK confirm=?;GALK redox cs=6µM*;HEK293 viability=11µM*
CN(Cc1ccco1)c1ncncc1-c1cccc(C#N)c1	.	.	-2%[60.1 µM]	.	.	.	.
CS(=O)(=O)c1ccc2c(c1)sc1nc(=O)c(/C=C3/C=CC(=O)C(O)=C3)c(N)n12	?	3.2µM*	7.9µM*	0.79µM*	4µM*	6.7*	1.5*	TbPGK inh=?;GALK confirm=19µM*;GALK redox cs=?;HEK293 viability=1%
CC1CCN(c2oc(-c3cccs3)nc2S(=O)(=O)c2ccc(Cl)cc2)CC1	.	1%	-5%	-7%	-7%	.	.
COc1ccc2c(c1)c(=O)oc1cc(OCC(=O)NC3CCCCC3)ccc12	?	22µM*	?	79µM*	25µM*	?	67*	Pol kappa inh-2=?
COc1ccc(C)cc1NC(=O)CSc1nc(=O)n(Cc2ccncc2)c2c1CCC2	.	9%	-6%[60.1 µM]	-17%	3%	.	.
Cc1c(Cl)cnc(NC(=O)COC(=O)/C=C/c2ccco2)c1Cl	?	.	79µM*	22µM*	22µM*	?	60*	Pol kappa inh-2=60*
CCC(C)[C@H]1CNCCN1CCc1cccc2ccccc12 (some centres not stated)	-8%	.	-29%	8%	?	.	.	TbPGK inh=?
Cc1cc(/C=C2/SC(=O)NC2=O)c(C)n1-c1ccc(N2CCOCC2)cc1	-10%	13%	-10%	2%	?	.	.
Cc1cccc(N2CCN(CCCNC(=O)c3nnc(Cc4c(F)cccc4Cl)o3)CC2C)c1 (configuration not stated)	.	14%	-9%	-18%	-4%	.	.
CCN(CC)c1ccc(C(=C2C=CC(=[N+](CC)CC)C=C2)c2ccc(N(CC)CC)cc2)cc1	.	.	6%	-17%	2%	.	.	TbPGK inh=16µM*
O=c1cc(-c2ccc(O)c(O)c2)oc2c1ccc1ccccc12	-10%	.	35µM*	3.2µM*	10µM*	27*	4.8*	Pol kappa inh-2=21*
O=C(CCCN1C(=O)/C(=C/c2ccco2)SC1=S)Nc1cccc(C(=O)O)c1	-86%	3.2µM*	22µM*	20µM*	14µM*	24*	15*
O=C(/C=C/c1ccc(O)c(O)c1)NC(=O)c1ccccc1O	.	10µM*	32µM*	7.9µM*	?	?	60*
O=C(CNC(=O)c1cc(Cl)nc2ccccc12)Nc1ccccc1Br	2%	.	-14%	-2%	22%	.	.
O=C(/C=C/c1ccco1)NC(=S)Nc1ccc(C(=O)O)cc1	.	11µM*	25µM*	7.1µM*	?	9.5*	5.4*
NS(=O)(=O)c1ccc(NC2=CC(=O)C(=O)c3ccccc32)cc1	?	?	-17%	?	?	?	?	GALK confirm=15µM*;GALK redox cs=11µM*;HEK293 viability=7%
CN1N/C(=C\c2ccccc2)N=C2C(=O)N(C)C(=O)N=C21	.	.	?	.	-98%	2.7*	5.4*
FC(c1nc2ccccc2[nH]1)C(F)(F)F (configuration not stated)	-11%	1%	4%	2%	138%	.	.
CN(C)c1ccc(-c2cc(O)c3ncccc3c2)cc1	-6%	.	-7%	-10%	-18%	.	.
O=C(NC(c1cccnc1)C(F)(F)F)c1cc(COc2ccc3c(c2)CCCC3)on1 (configuration not stated)	.	-2%	-9%	-25%	14%	.	.
O=Cc1ccc2oc3nc4n(c(=O)c3c(=O)c2c1)CCCS4	.	8.9µM*	20µM*	2.5µM*	7.9µM*	4.7*	11*	Pol kappa inh-2=8.4*
Cc1cc(OCC(=O)Nc2ccc(N3CCN(C(=O)c4ccco4)CC3)cc2)cc(C)c1Cl	1%	?	-3%	79µM*	?	53*	?
O=C(Nc1ccccc1)N1CC2(CCN(C(=O)c3cnccn3)CC2)C1	.	.	-4%[60.1 µM]	.	.	.	.
O=C(N[C@@H](Cc1ccccc1)C(=O)N1CCN(S(=O)(=O)c2ccc(F)cc2)CC1)c1ccco1	7%	.	-2%	-8%	10%	.	.
O=c1c(O)c(-c2ccc(O)c(O)c2)oc2cc(O)ccc12	.	.	2.8µM*	1.6µM*	2.5µM*	6.7*	7.6*	Pol kappa inh-2=8.4*
O=C(O)c1ccc(NS(=O)(=O)c2ccc3c(c2)C(=O)c2ccccc2C3=O)cc1	-23%	?	-30%	?	?	.	.
CCOc1ccc(S(=O)(=O)O)c2cccnc12	.	.	-1%[19.4 µM]	.	.	.	.
